# “And” between values parts separate entries of the source, which are not always exact repeats. Equal entries are not always repeated. The source made the active and inactive calls.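 The calls were made as follows, unless noted: active = compounds whose cell count with miR-34 switched on is under 0.7 times the count with it off; inactive = the rest.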
# Key:
# [1] = Wnt pathway potentiators raising nuclear beta-catenin – imaging, WNT3A-conditioned medium, mouse C2C12, NPC library, primary screen (AID 1117326; in the data active = nuclear beta-catenin stimulation mostly above about 4.2%, no sharp cut-off; inactive = mostly below about 10%); conditions: stronger effect = higher value
# [2] = stimulators of insulin release from INS-1E, primary screen, cell-based, 5 mM glucose, NPC library (AID 1117329;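 active = compound raises insulin release from rat beta cells at 5 mM glucose, no numeric limit stated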); conditions: rat INS-1E insulin secretion, at 10 µM, stronger effect = higher value
# [3] = growth inhibition of GSK3B-pretreated HCT116 cells – cell-based, CellTiter-Glo, 0.2 to 20 µM (AID 1117336;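 active = compounds lowering colon cancer cell viability after pretreatment blocking the GSK3B kinase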); conditions: HCT116 viability after GSK3B inhibitor, at 20 µM, stronger effect = higher value
# [4] = inhibition of endothelial tube formation, primary screen, imaging, VEGF stimulated, CD31 staining, tube area, NPC library (AID 1117340;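 active = compound that reduces growth-factor-driven endothelial tube area in a mixed cell culture, no cutoff stated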); conditions: VEGF-stimulated ADSC/ECFC co-culture, at 10 µM, stronger effect = higher value
# [5] = GLP1 release stimulators, primary, NCI-H716, NPC library (AID 1117341;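 active = compound raises GLP1 secretion from the human gut endocrine cells, with no numeric limit stated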); conditions: NCI-H716 cells, at 10 µM, stronger effect = higher value
# [6] = HCT116 colon cancer cell growth inhibition, primary screen, CellTiter-Glo luminescence, NPC library (AID 1117342;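 active = compounds that lower survival of HCT116 colon cancer cells in the luminescence readout, no numeric limit stated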); conditions: at 20 µM (top of the series)
# [7] = reduced SW480 viability measured with CellTiter-Glo, NPC library, primary (AID 1117343;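 active = compounds that lower viability of the colon cancer cells in the luminescence readout, with no numeric limit stated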); conditions: CellTiter-Glo luminescence; at 20 µM (top of the series) unless noted
# [8] = NPC library primary testing for decreased DLD-1 cell viability via CellTiter-Glo (AID 1117346;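 active = compounds that lower survival of DLD-1 colon cancer cells in the luminescence readout, no cutoff given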); conditions: DLD-1 viability, CellTiter-Glo luminescence; at 20 µM (top of the series)
# [9] = EMT-state selective cytotoxicity in co-culture – imaging, PC-3E GFP, TEM4-18 mCherry, primary screen (AID 1345086;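 active = compounds killing one labelled cell type while sparing the other, by normalised counts and ratio limits, not self-fluorescent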;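 as to all read-outs here: cells exposed to compound for 72 h before imaging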;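 as to red/green cell ratio (normalised): normalised mesenchymal count divided by normalised epithelial count so high means epithelial killing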); conditions: PC-3E GFP / TEM4-18 mCherry co-culture, imaging cell counts, at 1 µM; for red/green cell ratio (normalised): actives lie on both sides, counts scaled to control wells, 1 = unselective
# [10] = viability loss with induced miR-34 in A549 – imaging, A549 dox-inducible miR-34, nuclei and caspase counts, primary screen (AID 1347080); conditions: A549 miR-34 inducible, Hoechst nuclei count, 48 h
# [11] = MELAS cybrid and Rieske KO viability enhancers – cell-based, MELAS cybrids, Rieske KO mouse fibroblasts, CellTiter-Glo, primary screen (AID 1508586;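 active = mean z-score across replicates of 1.96 or higher in either the MELAS or the Rieske mutant cell line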;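 also: z relative to plate mean and SD of compound and empty wells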); conditions: low glucose
# [12] = target: NAD(+) hydrolase SARM1 (Homo sapiens) (UniProt Q6SZW1); experiment: blocking NAD cleavage by SARM1 SAM-TIR – cell lysate, NAD-Glo luminescence (AID 1508614;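 active = compound whose remaining NAD level is above about 45 nM, limit read from the data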;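 also: higher remaining NAD means stronger inhibition of SARM1 NADase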); conditions: SAM-TIR HEK293T lysate NADase, at 1 µM, stronger effect = higher value
# Sequence of NAD(+) hydrolase SARM1 (Homo sapiens) (Q6SZW1 whole entry, looked up): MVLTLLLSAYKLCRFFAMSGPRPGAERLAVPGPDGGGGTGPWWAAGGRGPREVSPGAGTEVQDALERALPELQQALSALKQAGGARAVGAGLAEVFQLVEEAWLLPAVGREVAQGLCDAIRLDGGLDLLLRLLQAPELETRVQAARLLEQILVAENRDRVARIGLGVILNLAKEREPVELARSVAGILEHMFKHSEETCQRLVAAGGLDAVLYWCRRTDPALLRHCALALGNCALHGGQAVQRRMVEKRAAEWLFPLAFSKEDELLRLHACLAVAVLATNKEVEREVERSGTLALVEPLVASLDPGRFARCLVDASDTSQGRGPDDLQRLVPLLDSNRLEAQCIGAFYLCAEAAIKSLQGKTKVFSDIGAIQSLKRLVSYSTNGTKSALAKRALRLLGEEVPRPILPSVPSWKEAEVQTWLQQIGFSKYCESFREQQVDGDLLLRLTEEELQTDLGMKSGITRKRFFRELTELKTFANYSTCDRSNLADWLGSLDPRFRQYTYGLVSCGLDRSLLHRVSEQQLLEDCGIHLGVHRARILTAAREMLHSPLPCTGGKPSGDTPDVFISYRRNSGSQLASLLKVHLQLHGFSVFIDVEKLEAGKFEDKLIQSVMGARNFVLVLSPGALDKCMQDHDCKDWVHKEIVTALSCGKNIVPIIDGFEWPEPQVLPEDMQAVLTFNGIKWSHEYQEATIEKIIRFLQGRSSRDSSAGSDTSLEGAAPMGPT
# [13] = P. berghei load reduction in hepatocytes – cell-based, HepG2, luciferase luminescence, HepG2 viability, primary screen (AID 624349; in the data active = parasite load remaining mostly below about 12%, no sharp cut-off; inactive = mostly above about 10%;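 also: 100% = mean of DMSO negative control wells on the same plate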); conditions: P. berghei liver stage in HepG2, luciferase luminescence, concentration not given here; parasite load remaining: stronger effect = lower value; viability: measured here: HepG2 viability without parasites
# [14] = measured here: epithelial PC-3E GFP cell survival
# [15] = measured here: mesenchymal TEM4-18 mCherry cell survival
# [16] = stronger effect = lower value, cell number ratio, induced over uninduced
# [17] = measured here: relative caspase fold change +Dox/-Dox
# [18] = measured here: total cells with miR-34 induction, stronger effect = lower value
# [19] = measured here: total cells without miR-34 induction
# [20] = MELAS cybrid survival, CellTiter-Glo 48 h, stronger effect = higher value
# [21] = Rieske KO mouse fibroblast survival, CellTiter-Glo 72 h
smiles,measurement,setting,value
CC(S)C(=O)NCC(=O)O (stereo not given),nuclear beta-catenin stimulation,[1]; at 10 µM,-0.5% (inactive)
same,nuclear beta-catenin stimulation,"[1]; stimulation, at 2 µM",0.7%
same,insulin secretion stimulation,[2],-0.8% (inactive)
same,viability decrease,[3],-7.03% (inactive)
same,tube area decrease,[4],17.7% (inactive)
same,GLP1 secretion stimulation,[5],-1.7% (inactive)
same,inhibition of viability,[6],-7.95% (inactive)
same,viability decrease (inhibition),[7],46.8% (inactive)
same,viability decrease (inhibition),[8],0.37% (inactive)
same,red/green cell ratio (normalised),[9],0.9 (inactive)
same,normalised cell number,[9]; [14],1.06
same,normalised cell number,[9]; [15],0.94
same,fold change,[10]; [16],0.956 (inactive) and 0.886 (inactive)
same,fold change,[10]; [17],0.809 and 0.891
same,cell count,[10]; [18],8410 and 8420
same,cell count,[10]; [19],8800 and 9500
same,z-score,[11]; [20],-0.286 (inactive)
same,z-score,[11]; [21],0.558
same,remaining NAD,[12],10 nM (inactive)
CCCN(CCC)CCc1cccc2c1CC(=O)N2,parasite load remaining,[13],55.3% (inactive)
same,viability,[13],102%
same,nuclear beta-catenin stimulation,[1]; at 10 µM,2.8% (inactive)
same,nuclear beta-catenin stimulation,"[1]; stimulation, at 2 µM",1.5%
same,insulin secretion stimulation,[2],2.8% (inactive)
same,viability decrease,[3],8% (inactive)
same,tube area decrease,[4],-10% (inactive)
same,GLP1 secretion stimulation,[5],3.9% (inactive)
same,inhibition of viability,[6],21.3% (inactive)
same,viability decrease (inhibition),[7],29.8% (inactive)
same,viability decrease (inhibition),[8],26.9% (inactive)
same,red/green cell ratio (normalised),[9],1.06 (inactive)
same,normalised cell number,[9]; [14],0.99
same,normalised cell number,[9]; [15],1.05
same,fold change,[10]; [16],0.948 (inactive) and 0.94 (inactive) and 0.88 (inactive)
same,fold change,[10]; [17],1.29 and 1.47 and 5.03
same,cell count,[10]; [18],9580 and 9680 and 11700
same,cell count,[10]; [19],10100 and 10300 and 13300
same,z-score,[11]; [20],0.118 (inactive) and -0.361 (inactive)
same,z-score,[11]; [21],0.253 and -0.254
same,remaining NAD,[12],10 nM (inactive)

# From PubChem BioAssay
